Results on 14 molecules are retold here after PubChem BioAssay (NCI).

Some test systems named below: SK-MEL-2 melanoma; EKVX NSCLC; SN12C renal; UO-31 renal; TK-10 renal; ACHN renal; CAKI-1 renal; A498 renal; MOLT-4 leukemia.
Holding throughout (assay): NCI-60 one-dose screen, 48 h (100 = growth as untreated, 0 = no growth, -100 = all killed)
Holding throughout (settings): 10 µM unless noted

The structures appear in SMILES notation. The panel holds about 83,000 compounds, 20% with a hit somewhere; the sample as a whole holds those more often.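 Single-concentration screen, 48 h exposure, 96-well plates. Endpoint: percent growth. Below 10 = active.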 Unmarked numbers belong to inactive results. The source made the active and inactive calls.

Consider `CCO/C=N/C1=C(C#N)C(c2ccc(Cl)cc2)c2sc3c(CC)cccc3c2O1` (stereo unspecified), for which the growth is 38.8% in the assay with SK-MEL-2 melanoma; 47.8% in the assay with EKVX NSCLC; 36.3% with SN12C renal; 39.5% in the assay on UO-31 renal; 60.6% with TK-10 renal; 40.9% in the assay on ACHN renal. Further, the growth is 40.6% in the assay with CAKI-1 renal, 2.43% (active) in the assay with A498 renal and 23.6% with MOLT-4 leukemia.

On to `O=C(Nc1ccc2c(ccn2Cc2ccccn2)c1)c1ccnnc1`, for which the growth in the assay on SK-MEL-2 melanoma was 102%; in the assay with EKVX NSCLC, 75.6%; with SN12C renal, 70.2%; in the assay on UO-31 renal, 58.8%; with TK-10 renal it was 60.2%; with ACHN renal, 97.3%. Moreover, the values for the growth in the assay with CAKI-1 renal, in the assay on A498 renal and in the assay on MOLT-4 leukemia were 65.9%, 56.8% and 115%, respectively.

With `Cc1c(F)cc(C(N)=O)cc1NCC(=O)Nc1ccc([N+](=O)[O-])cc1`, the growth in the assay on SK-MEL-2 melanoma was 96.3%; with EKVX NSCLC it was 61.4%; with SN12C renal it was 73.2%; in the assay with UO-31 renal, 56.7%; in the assay on TK-10 renal, 62.6%; in the assay on ACHN renal, 92.9%. In addition, the growth is 62.3% in the assay on CAKI-1 renal, 22.9% in the assay with A498 renal and 105% in the assay with MOLT-4 leukemia.

Regarding `COc1ccccc1C(=O)Nc1cccc2c1C(=O)C(=O)C=C2`, the growth in the assay on SK-MEL-2 melanoma is 109%; in the assay on EKVX NSCLC, 72.2%; in the assay with SN12C renal, 90.9%; in the assay on UO-31 renal, 59.2%; in the assay with TK-10 renal, 116%; with ACHN renal, 101%. Moreover, the results for the growth in the assay with CAKI-1 renal, with A498 renal and with MOLT-4 leukemia were 76.4%, 38.4% and 36.8%, respectively.

On to `O=C(O)c1cn(C2CC2)c2cc(N3CCN(C(=O)CN4C(=O)CSC4=O)CC3)c(F)cc2c1=O`, for which the growth with SK-MEL-2 melanoma is 113%; with EKVX NSCLC, 74.4%; with SN12C renal, 91.7%; in the assay on UO-31 renal it was 56.4%; in the assay on TK-10 renal, 73.5%; with ACHN renal it was 93.7%. In addition, the growth in the assay on CAKI-1 renal is 76.2%; in the assay with A498 renal, 101%; with MOLT-4 leukemia, 109%.

In the case of `COc1cc(-c2nn(C(C)(C)C)cc2-c2ccnc(NCCCNS(=O)(=O)c3ccc(C)cc3)n2)ccc1Cl`, the growth in the assay on SK-MEL-2 melanoma is 87.4%; in the assay on EKVX NSCLC, 46.1%; in the assay on SN12C renal it was 60.8%; in the assay on UO-31 renal it was 44%; in the assay with TK-10 renal it was 65.2%; with ACHN renal it was 89.6%. Also, the growth is 27.4% in the assay with CAKI-1 renal, 30.9% with A498 renal and 44.8% in the assay with MOLT-4 leukemia.

With `COC(=O)C(Cc1ccccc1)Nc1nc(NC(Cc2ccccc2)C(=O)OC)nc(N2CCOCC2)n1` (stereo unspecified), the growth was 111% in the assay on SK-MEL-2 melanoma; 105% in the assay on EKVX NSCLC; 104% with SN12C renal; 81.2% in the assay with UO-31 renal; 103% with TK-10 renal; 109% with ACHN renal. Also, the growth is 86.8% with CAKI-1 renal, 107% in the assay on A498 renal and 101% in the assay with MOLT-4 leukemia.

For the molecule `CC1(C)CC[C@]2(C(=O)N3CCOCC3)CC[C@]3(C)C(=CC[C@@H]4[C@@]5(C)C/C(=C/c6ccco6)C(=O)C(C)(C)[C@@H]5CC[C@]43C)[C@@H]2C1`, the growth was 103% in the assay with SK-MEL-2 melanoma; 63.4% in the assay on EKVX NSCLC; 86% in the assay on SN12C renal; 49.9% in the assay on UO-31 renal; 75.8% in the assay with TK-10 renal; 81.7% in the assay with ACHN renal. For the same molecule, the growth in the assay on CAKI-1 renal was 37%; in the assay on A498 renal, 68.7%; in the assay with MOLT-4 leukemia, 52.3%.

`C=C(C)[C@@H]1CC[C@]2(COP(=O)(OCC)OCC)CC[C@]3(C)[C@H](CC[C@@H]4[C@@]5(C)CCCNC(C)(C)[C@@H]5CC[C@]43C)[C@@H]12`: the growth in the assay on SK-MEL-2 melanoma is 92.7%; with EKVX NSCLC, 40.4%; with SN12C renal it was 46.6%; with UO-31 renal it was 30.9%; in the assay with TK-10 renal, 58.9%; with ACHN renal, 59.2%. For the same molecule, the growth with CAKI-1 renal is 29.1%; in the assay on A498 renal, 55%; in the assay with MOLT-4 leukemia, -29.8% (active).

On to `CC1=N[C@@H]2CN(C(=O)OC(C)(C)C)C[C@@H]2n2c1cc1ccccc1c2=O`, for which the growth in the assay with SK-MEL-2 melanoma was 102%; in the assay on EKVX NSCLC, 103%; in the assay on SN12C renal it was 97.1%; in the assay on UO-31 renal, 74.9%; in the assay on TK-10 renal, 123%; in the assay with ACHN renal, 92.6%. Further, the results for the growth with CAKI-1 renal, with A498 renal and in the assay on MOLT-4 leukemia were 80.2%, 114% and 106%, respectively.

Turning to `COc1ccc(C2c3sc4c(C)cccc4c3Oc3nc(CC(=O)Nc4ccccc4)[nH]c(=O)c32)cc1` (stereo unspecified), the growth with SK-MEL-2 melanoma was 92.8%; in the assay with EKVX NSCLC, 47.1%; with SN12C renal, 79.1%; with UO-31 renal, 46.7%; in the assay with TK-10 renal, 141%; with ACHN renal, 92.9%. Moreover, the figures for the growth with CAKI-1 renal, in the assay with A498 renal and in the assay with MOLT-4 leukemia were 46%, 70.6% and 101%, respectively.

As to `N#Cc1cnc2ccc(-c3cnc4[nH]ncc4c3)cc2c1N1CCc2cc(F)c(Cl)cc21`, the growth in the assay on SK-MEL-2 melanoma is -5.98% (active); in the assay with EKVX NSCLC it was -1.26% (active); with SN12C renal, 9.07% (active); in the assay with UO-31 renal it was -8.85% (active); in the assay with TK-10 renal, 13.1%; in the assay with ACHN renal, 12.5%. The growth was 15.1% with CAKI-1 renal, -53.7% (active) in the assay with A498 renal and 4.01% (active) in the assay on MOLT-4 leukemia.

For the molecule `COc1ccc(/C=N/NC(=O)c2cn(C3CC3)c3c(OC)c(N4CC5CCCNC5C4)c(F)cc3c2=O)cc1` (stereo unspecified), the growth was 107% in the assay on SK-MEL-2 melanoma; 102% with EKVX NSCLC; 81% with SN12C renal; 62.4% in the assay on UO-31 renal; 116% in the assay with TK-10 renal; 88.7% in the assay on ACHN renal. The figures for the growth in the assay with CAKI-1 renal, with A498 renal and with MOLT-4 leukemia were 82.9%, 83.3% and 60.4%, respectively.

For `Nc1ncc(-c2ccc3ncnc(N4CCc5cc(F)c(Cl)cc54)c3c2)cn1`, the growth in the assay on SK-MEL-2 melanoma was 17.1%; in the assay with EKVX NSCLC it was -9.64% (active); with SN12C renal, 17.9%; in the assay on UO-31 renal, 7.96% (active); in the assay with TK-10 renal, -15% (active); with ACHN renal, 13.4%. Moreover, the growth in the assay with CAKI-1 renal is -9.07% (active); in the assay on A498 renal, -80.7% (active); in the assay on MOLT-4 leukemia, -20.9% (active).
